SMILES strings stand for the structures. Records with an inconclusive call do not appear. Entries that show only a call come without a potency. The source made the active and inactive calls. Calls come from the whole dose curve; as a rule, active = well fitted curve in the direction sought with a large enough effect in the repeat runs; inconclusive = weak or mixed curves; inactive = no such curve, though single readings can be large; an effect the other way counts as inactive or inconclusive.

A short description of the first test: A CellTox Green Cytotoxicity Assay to monitor cytotoxicity in HepG2 cells - 8 hour (AID 1224890). Note: nearly all actives have a fitted effect of over 45% in size. Note: potency is the fitted concentration of half-maximal effect. The following applies: CellTox Green fluorescence; series mostly up to 76.8 µM. In outline: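 Continuous culture of HepG2 cells with a membrane-impermeant DNA dye; rising fluorescence marks dead cells. Compound exposure lasted up to 40 h at 37 C, with reads every 8 h from 0 h.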
For the compound `COc1ccc(/C=C/C(=O)c2ccc(OC)cc2OC)cc1`, the Potency entry is “inactive”.

As for `CCNc1nc(N)nc(Cl)n1`, the Potency entry is “inactive”.

On to `COC(CC(C)CCCC(C)(C)O)OC` (stereo unspecified), for which the Potency entry is “inactive”.

On to `CC(=O)NNC(C)=O`, for which the Potency entry was “inactive”.

Regarding `Nc1ccn([C@H]2CS[C@@H](CO)O2)c(=O)n1`, the Potency result was “inactive”.

`Nc1ccc(S(=O)(=O)NCc2ccccc2)cc1`: the Potency entry was “inactive”.

As for `CCN(CC)C(=O)N1CCN(C)CC1`, the Potency entry is “inactive”.

In the case of `CC(C)(C)S`, the Potency entry was “inactive”.

As to `CCOC(=O)N1CCC(Nc2ccc(Cl)cc2N)CC1`, the Potency result is “inactive”.

Regarding `CC(=O)OCC(=O)[C@@]1(OC(C)=O)[C@@H](C)C[C@H]2[C@@H]3C[C@H](F)C4=CC(=O)C=C[C@]4(C)[C@@]3(F)[C@@H](O)C[C@@]21C`, the Potency result is “inactive”.

Regarding `CCCCCCOC(=O)CCCCC`, the Potency result was “inactive”.

On to `CC/C=C\C/C=C\C/C=C\CCCCCCCC(=O)OCC`, for which the Potency result is “inactive”.

On to `O=C(O)CCC(=O)OC[C@@H](NC(=O)C(Cl)Cl)[C@H](O)c1ccc([N+](=O)[O-])cc1`, for which the Potency is 21.3 µM (active).

A short description of another test: qHTS assay to identify small molecule antagonists of the estrogen receptor alpha (ER-alpha) signaling pathway using the BG1 cell line in the presence of 0.1 nM 17-beta-estradiol - cell viability counter screen (AID 1259241). Note: nearly all actives have a fitted effect of over 40% in size. Particulars: VM7Luc4E2 (BG1) viability, CellTiter-Fluor protease, 22 h, 0.1 nM estradiol agonist added; series mostly up to 92.4 µM. An outline of the steps: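 In this screen, hormone-deprived VM7Luc4E2 cells were seeded at 4,000 per well, dosed with compound and 0.1 nM estradiol final, and incubated 22 hr at 37C and 5% CO2; fluorogenic live-cell protease signal reported viability.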
As to `Nc1nc(-c2ccc([N+](=O)[O-])cc2)cs1`, the Potency result is “inactive”.

On to `Cc1cccc(C)c1NC(=O)c1cc(S(N)(=O)=O)c(Cl)cc1O`, for which the Potency result is “inactive”.

Regarding `CCCCCCCCCCCCCOC(=O)CCSCCC(=O)OCCCCCCCCCCCCC`, the activity change, negative = cytotoxicity is 6.24% [at 19 µM] (inactive).

Turning to `CC(=O)N[C@@H](Cc1ccc(O)cc1)C(=O)O`, the Potency entry is “inactive”.

On to `CCCCCC`, for which the Potency result is “inactive”.

Consider `Cc1ccccc1S(N)(=O)=O`, for which the Potency entry was “inactive”.

For `CCN(CC)CCOC(=O)C(c1ccccc1)c1ccccc1`, the Potency result is “inactive”.

Consider `O=S(=O)(O)CO`, for which the Potency result is “inactive”.

Take `CC(=O)OCC1=C(C(=O)O)N2C(=O)[C@@H](NC(=O)CSc3ccncc3)[C@H]2SC1`: the Potency result was “inactive”.

Regarding `O=C(O)CN1C(=O)c2cccc3cccc(c23)C1=O`, the Potency entry is “inactive”.

Turning to `SCCc1cnccn1`, the Potency entry was “inactive”.

Turning to `COc1ccc(C)cc1`, the Potency entry was “inactive”.

As to `CC(C)c1ccc(C(=O)N=C(N)N)cc1S(C)(=O)=O`, the Potency result was “inactive”.

Regarding `O=C1OC(=O)c2c(Br)c(Br)c(Br)c(Br)c21`, the Potency result was “inactive”.

`OCC(CO)n1cnc(-c2ccc(F)cc2)c1-c1ccnc(Oc2ccccc2)n1`: the Potency result was “inactive”.

Turning to `C1CCCCC1`, the Potency entry is “inactive”.

For `Cc1c[nH]c2ccccc12`, the Potency result was “inactive”.

In the case of `O=C(O)CCS`, the Potency entry was “inactive”.

In the case of `Cc1ccc2nc(N)[nH]c(=O)c2c1Sc1ccncc1`, the Potency entry is “inactive”.

On to `O=C(O)CCCc1c[nH]c2ccccc12`, for which the Potency entry was “inactive”.

`CCCCCCCC(=O)Oc1c(Br)cc(C#N)cc1Br`: the Potency entry was “inactive”.

As for `CCN(CC)CC(=O)Nc1c(C)cccc1C(=O)OC`, the Potency result was “inactive”.

Take `CC(C)N=C=NC(C)C`: the Potency result was “inactive”.

Take `CC1CCCO1` (stereo unspecified): the Potency entry is “inactive”.

For the compound `[Cl][Nd]([Cl])[Cl]`, the Potency result is “inactive”.

For `CC1=CC[C@@]23C[C@@H]1C(C)(C)[C@@H]2CC[C@H]3C`, the Potency entry was “inactive”.

With `COc1ccc(/C=C/C(=O)c2ccc(OC)cc2OC)cc1`, the Potency entry was “inactive”.

For `CCNc1nc(N)nc(Cl)n1`, the Potency result was “inactive”.

For the compound `COC(CC(C)CCCC(C)(C)O)OC` (stereo unspecified), the Potency result is “inactive”.

For the compound `CC(=O)NNC(C)=O`, the Potency entry was “inactive”.

On to `Nc1ccn([C@H]2CS[C@@H](CO)O2)c(=O)n1`, for which the Potency result is “inactive”.

As to `Nc1ccc(S(=O)(=O)NCc2ccccc2)cc1`, the Potency result was “inactive”.

As to `CCN(CC)C(=O)N1CCN(C)CC1`, the Potency result is “inactive”.

Consider `CC(C)(C)S`, for which the Potency entry is “inactive”.

As to `CCOC(=O)N1CCC(Nc2ccc(Cl)cc2N)CC1`, the Potency entry is “inactive”.

For the compound `CC(=O)OCC(=O)[C@@]1(OC(C)=O)[C@@H](C)C[C@H]2[C@@H]3C[C@H](F)C4=CC(=O)C=C[C@]4(C)[C@@]3(F)[C@@H](O)C[C@@]21C`, the Potency result is “inactive”.

In the case of `CCCCCCOC(=O)CCCCC`, the Potency entry was “inactive”.

Turning to `CC/C=C\C/C=C\C/C=C\CCCCCCCC(=O)OCC`, the Potency result was “inactive”.

In the case of `O=C(O)CCC(=O)OC[C@@H](NC(=O)C(Cl)Cl)[C@H](O)c1ccc([N+](=O)[O-])cc1`, the Potency entry was “inactive”.

The next test can be described thus: qHTS assay to identify small molecule antagonists of the androgen receptor (AR) signaling pathway using the MDA cell line in the presence of 0.5 nM R1881 - cell viability counter screen (AID 1259242). Note: nearly all actives have a fitted effect of over 45% in size. Particulars: MDA-kb2 viability, CellTiter-Fluor protease fluorescence, 16 h; series mostly up to 92.4 µM. An outline of the steps: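 Fluorescence from CellTiter-Fluor, which reports protease activity of live cells, was read 30 min after reagent addition to MDA-kb2 cells that had been incubated 16 hr with compound and 0.5 nM R1881.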
Background: In qHTS, concentration-response curves come from the screen itself.
`Nc1nc(-c2ccc([N+](=O)[O-])cc2)cs1`: the Potency result was “inactive”.

Take `Cc1cccc(C)c1NC(=O)c1cc(S(N)(=O)=O)c(Cl)cc1O`: the Potency result is “inactive”.

With `CCCCCCCCCCCCCOC(=O)CCSCCC(=O)OCCCCCCCCCCCCC`, the viability change, negative = cytotoxic is 3.47% [at 19 µM] (inactive).

Regarding `CC(=O)N[C@@H](Cc1ccc(O)cc1)C(=O)O`, the Potency entry is “inactive”.

Take `CCCCCC`: the Potency entry was “inactive”.

With `Cc1ccccc1S(N)(=O)=O`, the Potency result was “inactive”.

For the compound `CCN(CC)CCOC(=O)C(c1ccccc1)c1ccccc1`, the Potency entry was “inactive”.

Take `O=S(=O)(O)CO`: the Potency entry is “inactive”.

Take `CC(=O)OCC1=C(C(=O)O)N2C(=O)[C@@H](NC(=O)CSc3ccncc3)[C@H]2SC1`: the Potency result is “inactive”.

Take `O=C(O)CN1C(=O)c2cccc3cccc(c23)C1=O`: the Potency result is “inactive”.

Consider `SCCc1cnccn1`, for which the Potency result was “inactive”.

As for `COc1ccc(C)cc1`, the Potency entry was “inactive”.

`CC(C)c1ccc(C(=O)N=C(N)N)cc1S(C)(=O)=O`: the Potency entry is “inactive”.

Take `O=C1OC(=O)c2c(Br)c(Br)c(Br)c(Br)c21`: the Potency entry was “inactive”.

In the case of `OCC(CO)n1cnc(-c2ccc(F)cc2)c1-c1ccnc(Oc2ccccc2)n1`, the Potency entry was “inactive”.

As for `C1CCCCC1`, the Potency result was “inactive”.

Turning to `Cc1c[nH]c2ccccc12`, the Potency entry is “inactive”.

As for `O=C(O)CCS`, the Potency result is “inactive”.

As for `Cc1ccc2nc(N)[nH]c(=O)c2c1Sc1ccncc1`, the Potency result is “inactive”.

As to `O=C(O)CCCc1c[nH]c2ccccc12`, the Potency entry was “inactive”.

As to `CCCCCCCC(=O)Oc1c(Br)cc(C#N)cc1Br`, the Potency result was “inactive”.

Take `CCN(CC)CC(=O)Nc1c(C)cccc1C(=O)OC`: the Potency entry is “inactive”.

Take `CC(C)N=C=NC(C)C`: the Potency entry is “inactive”.

On to `CC1CCCO1` (stereo unspecified), for which the Potency entry is “inactive”.

Consider `[Cl][Nd]([Cl])[Cl]`, for which the Potency entry was “inactive”.

In the case of `CC1=CC[C@@]23C[C@@H]1C(C)(C)[C@@H]2CC[C@H]3C`, the Potency result was “inactive”.

As for `COc1ccc(/C=C/C(=O)c2ccc(OC)cc2OC)cc1`, the Potency result is “inactive”.

As to `CCNc1nc(N)nc(Cl)n1`, the Potency entry is “inactive”.

As to `COC(CC(C)CCCC(C)(C)O)OC` (stereo unspecified), the Potency entry is “inactive”.

On to `CC(=O)NNC(C)=O`, for which the Potency entry was “inactive”.

For `Nc1ccn([C@H]2CS[C@@H](CO)O2)c(=O)n1`, the Potency entry was “inactive”.

For `Nc1ccc(S(=O)(=O)NCc2ccccc2)cc1`, the Potency result was “inactive”.

As for `CCN(CC)C(=O)N1CCN(C)CC1`, the Potency result was “inactive”.

For `CC(C)(C)S`, the Potency result was “inactive”.

`CCOC(=O)N1CCC(Nc2ccc(Cl)cc2N)CC1`: the Potency entry was “inactive”.

In the case of `CC(=O)OCC(=O)[C@@]1(OC(C)=O)[C@@H](C)C[C@H]2[C@@H]3C[C@H](F)C4=CC(=O)C=C[C@]4(C)[C@@]3(F)[C@@H](O)C[C@@]21C`, the Potency entry is “inactive”.

Consider `CCCCCCOC(=O)CCCCC`, for which the Potency result is “inactive”.

In the case of `CC/C=C\C/C=C\C/C=C\CCCCCCCC(=O)OCC`, the Potency entry is “inactive”.

Regarding `O=C(O)CCC(=O)OC[C@@H](NC(=O)C(Cl)Cl)[C@H](O)c1ccc([N+](=O)[O-])cc1`, the Potency result is “inactive”.
